Measured values as given in PubChem BioAssay (Tox21).
“And” between values parts separate entries of the source, which are not always exact repeats. Equal entries are not always repeated. Inconclusive results are not listed. Where a call stands in place of a potency, no number is given. Where a structure was tested more than once in an assay, its records may differ in their call. The source made the active and inactive calls. Unless noted, calls follow the shape of the full dose curve. Numbered stars: 1 amine (or outer) side, 2 acyl side, 3 side chain; on linkers, the order of the positions; unused ones are H or OH. Bridge positions count the residues as written; N and C are the ends. Square brackets hold non-standard residues; d marks the D form. Peptide text beside a SMILES is read from it. I, II: the chains in the order shown. Actinocin(9to1) = Cc1c2oc3c(C)ccc(C(=O)[*:1])c3nc-2c(C(=O)[*:2])c(N)c1=O; NMeV = CN[C@H](C(=O)O)C(C)C; Sar = CNCC(=O)O

Tests used:
[1] = Nuclear factor erythroid 2-related factor 2/antioxidant responsive element (Nrf2/ARE) small molecule agonists: qHTS cell viability counter screen in human keratinocytes (AID 1919968; active = well fitted curve in the direction sought with a large enough effect in the repeat runs; an effect the other way counts as inactive or inconclusive; also: nearly all actives have a fitted effect of over 55% in size; also: potency is read from the fitted curve at half-maximal effect)
Method in brief: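 KeratinoSens HaCaT cells, 1,500/well, preincubated 5 h, then exposed to compounds in DMSO for 23 h at 37 C/5% CO2. Viability read as CellTiter-Fluor fluorescence after 1 h, in the same wells as the ARE-luciferase read.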

[2] = Nuclear factor erythroid 2-related factor 2/antioxidant responsive element (Nrf2/ARE) small molecule agonists: luciferase reporter gene qHTS assay in human keratinocytes (AID 1919969); also: nearly all actives have a fitted effect of over 35% in size; also: potency is read from the fitted curve at half-maximal effect
[3] = target: KiSS-1 receptor (Homo sapiens) (UniProt Q969F8); test: Human kisspeptin (KISS1R) small molecule agonists, calcium flux assay in KISS1R-HEK293 cells (AID 1920064; active = well fitted curve in the direction sought with a large enough effect in the repeat runs; an effect the other way counts as inactive or inconclusive)
Method in brief: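 HEK293 cells stably expressing human KISS1R were loaded with calcium dye for 1 h at 37 C, then given compound; fluorescence (Ex/Em 480/540) was read kinetically for 3 min. Fifteen concentrations, triplicate.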

[4] = G protein-coupled receptor (GPCR) small molecule agonists, calcium flux assay: HEK293 wild type cell line counter screen (AID 1920065)
Method in brief: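 Wild-type HEK293 cells plated 18 h, loaded with calcium dye 1 h at 37 C, then compounds added in agonist mode (ATP as positive control). Kinetic fluorescence Ex/Em 480/540 recorded 3 min at 1 sec intervals; 15 concentrations, triplicate.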

[5] = p53 small molecule agonists, cell-based qHTS assay with human liver microsomes: qHTS cell viability counter screen (AID 1963579); also: nearly all actives have a fitted effect of over 45% in size; also: potency is read from the fitted curve at half-maximal effect
Method in brief: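 Seed p53RE-bla cells at 4,000 per well; incubate 5 h at 37 C; add compound, human liver microsomes and NADPH; incubate 16 h at 37 C; add CellTiter-Glo; after 30 min at room temperature, read luminescence.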

[6] = p53 small molecule agonists, cell-based qHTS assay: qHTS cell viability counter screen (AID 1963581); also: nearly all actives have a fitted effect of over 45% in size; also: potency is read from the fitted curve at half-maximal effect
Method in brief: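 p53RE-bla HCT-116 cells, compounds added 5 h after plating and incubated 16 h at 37 C. Cytotoxicity measured in the same wells as intracellular ATP by CellTiter-Glo luminescence after 30 min at room temperature.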

[7] = target: 5-hydroxytryptamine receptor 2A (Homo sapiens) (UniProt P28223); test: 5-hydroxytryptamine receptor 2A (HTR2A) small molecule antagonists, cell-based qHTS assay (AID 1963586); also: nearly all actives have a fitted effect of over 45% in size; also: potency is read from the fitted curve at half-maximal effect
Method in brief: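 Antagonist-mode intracellular calcium assay: DOI (4 nM) added after 5 min compound pre-incubation at room temperature to dye-loaded HTR2A-CHO cells. Fluorescence followed for 3 min, sampled every second.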

[8] = target: 5-hydroxytryptamine receptor 2A (Homo sapiens) (UniProt P28223); test: 5-hydroxytryptamine receptor 2A (HTR2A) small molecule agonists, cell-based qHTS assay (AID 1963587); also: nearly all actives have a fitted effect of over 30% in size
Method in brief: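 CHO cells stably expressing human HTR2A, plated 18 h, loaded with calcium dye 1 h at 37 C. Agonist mode: compounds added and intracellular calcium fluorescence recorded kinetically for 2 min at 1 sec intervals.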

[9] = target: Muscarinic acetylcholine receptor M1 (Homo sapiens) (UniProt P11229); test: Cholinergic receptor muscarinic 1 (CHRM1) small molecule antagonists, cell-based qHTS assay (AID 1963588); also: nearly all actives have a fitted effect of over 40% in size
Method in brief: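 CHRM1-CHO calcium-flux assay, antagonist mode. Cells were seeded 18 h, dye-loaded 1 h at 37 C and given compound for 5 min at RT, then acetylcholine was added at 50nM. FDSS fluorescence was read 3 min; 15 concentrations, three runs.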

[10] = target: Muscarinic acetylcholine receptor M1 (Homo sapiens) (UniProt P11229); test: Cholinergic receptor muscarinic 1 (CHRM1) small molecule agonists, cell-based qHTS assay (AID 1963589); also: nearly all actives have a fitted effect of over 35% in size
Method in brief: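 CHO cells stably expressing human CHRM1 were loaded with calcium dye for 1 h at 37 C, then compound was added in agonist mode. Intracellular calcium fluorescence was followed kinetically at 1 s intervals. Fifteen concentrations were tested in three independent runs.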

[11] = target: Beta-2 adrenergic receptor (Homo sapiens) (UniProt P07550); test: Adrenergic beta2 receptor (ADRB2) small molecule antagonists, cell-based qHTS assay (AID 1963592); also: series mostly up to about 92 µM; nearly all actives have a fitted effect of over 50% in size
Method in brief: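 Cells (CHO, stable ADRB2 overexpression) incubated 18-20hr at 37C; compounds added from DMSO; agonist mix (1nM isoproterenol, 100uM IBMX, 25uM Ro-20-1724) added; 0.5hr RT; d2-cAMP and anti-cAMP-cryptate added; 1hr RT; 665/615 nm read.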

[12] = target: Beta-2 adrenergic receptor (Homo sapiens) (UniProt P07550); test: Adrenergic beta2 receptor (ADRB2) small molecule agonists, cell-based qHTS assay (AID 1963593); also: potency is read from the fitted curve at half-maximal effect;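 as to activation: CHO cells stably overexpressing human ADRB2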
Method in brief: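 CHO cells stably over-expressing ADRB2 were plated overnight at 37C, then dosed with compounds plus a stimulation mix containing 100uM IBMX and 25uM Ro-20-1724 for 0.5hr at room temperature. cAMP was measured by HTRF competition, 1hr.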

[13] = target: D(2) dopamine receptor (Homo sapiens) (UniProt P14416); test: Dopamine D2 receptor (DRD2) small molecule agonists, cell-based qHTS assay (AID 1963594); also: nearly all actives have a fitted effect of over 35% in size
Method in brief: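 HEK293 cells stably expressing human DRD2, pre-treated with PDE inhibitor Ro20-1724 (0.1 mM final) and compound 10 min at room temperature, then stimulated with NKH477 (200nM […]) for 30 min. cAMP read by HTRF (665/620 nm).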

[14] = target: D(2) dopamine receptor (Homo sapiens) (UniProt P14416); test: Dopamine D2 receptor (DRD2) small molecule antagonists, cell-based qHTS assay (AID 1963595; active = well fitted inhibition curve with a large enough effect in the signal ratio in the repeat runs, with a control signal flat; the % refers to the signal ratio; also: potency is read from the fitted curve at half-maximal effect)
Method in brief: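 HEK293 cells stably expressing DRD2 were preincubated with 0.1 mM Ro20-1724, then with compound for 10 min at room temperature. Cells were stimulated with 200 nM NKH477 plus 12 nM quinpirole for 30 min, and cAMP was read by HTRF.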

[15] = p53 small molecule agonists, cell-based qHTS assay with rat liver microsomes: qHTS cell viability counter screen (AID 1963580); also: nearly all actives have a fitted effect of over 45% in size
Method in brief: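 Viability is assessed in parallel with the p53 reporter read: HCT-116 p53RE-bla cells receive compounds plus rat microsomes and NADPH (0.5 mg/mL final apiece), incubate 16 h at 37 C, and then CellTiter-Glo luminescence is recorded.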

[16] = cAMP Responsive Elements (CRE) small molecule agonists, cell-based qHTS assay (AID 1963590)
Method in brief: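 CRE-bla HEK 293T cells, 2,000/well in DMEM with 10% dialyzed FBS and 25 mM HEPES, pre-incubated 18 h at 37 C, then exposed to compound 3 h at 37 C. Beta-lactamase reporter read with LiveBLAzer B/G FRET substrate after 2 h at room temperature.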

[17] = cAMP Responsive Elements (CRE) small molecule antagonists, cell-based qHTS assay (AID 1963591; active = well fitted inhibition curve with a large enough effect in the signal ratio in the repeat runs, not every such curve was filed as active; the % refers to the signal ratio)
Method in brief: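 CRE-bla HEK293T cells plated 18 h, then given compound plus NKH477 at 0.25 uM final for 3 h at 37C. Beta-lactamase reporter read with LiveBLAzer B/G FRET substrate after 2 h at room temperature.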

[18] = p53 small molecule agonists, cell-based qHTS assay with human liver microsomes (AID 1963577)
Method in brief: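 Cells carrying a p53-responsive bla reporter were rested 5 h (37 C, 5% CO2) before compound transfer. Human liver microsomes plus NADPH, 0.5 mg/mL final apiece, supplied metabolism during the 16 h 37 C exposure.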

[19] = p53 small molecule agonists, cell-based qHTS assay with rat liver microsomes (AID 1963578)
Method in brief: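 Fluorescence from a beta-lactamase reporter under a p53 response element was measured after cells had been incubated 16 h at 37 C with test compound and rat liver microsomes plus NADPH (0.5 mg/mL final each).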

[20] = p53 small molecule agonists, cell-based qHTS assay (AID 1963582; active = well fitted activation curve with a large enough effect in the signal ratio in the repeat runs, not every such curve was filed as active; the % refers to the signal ratio; also: potency is read from the fitted curve at half-maximal effect)
Method in brief: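 p53RE-bla reporter cells, compounds added in DMSO after 5 h plating, incubated 16 h at 37 C. Beta-lactamase read via 2 h room-temperature LiveBLAzer B/G FRET substrate, fluorescence intensity.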

5-hydroxytryptamine receptor 2A (Homo sapiens), sequence (P28223 whole entry, looked up): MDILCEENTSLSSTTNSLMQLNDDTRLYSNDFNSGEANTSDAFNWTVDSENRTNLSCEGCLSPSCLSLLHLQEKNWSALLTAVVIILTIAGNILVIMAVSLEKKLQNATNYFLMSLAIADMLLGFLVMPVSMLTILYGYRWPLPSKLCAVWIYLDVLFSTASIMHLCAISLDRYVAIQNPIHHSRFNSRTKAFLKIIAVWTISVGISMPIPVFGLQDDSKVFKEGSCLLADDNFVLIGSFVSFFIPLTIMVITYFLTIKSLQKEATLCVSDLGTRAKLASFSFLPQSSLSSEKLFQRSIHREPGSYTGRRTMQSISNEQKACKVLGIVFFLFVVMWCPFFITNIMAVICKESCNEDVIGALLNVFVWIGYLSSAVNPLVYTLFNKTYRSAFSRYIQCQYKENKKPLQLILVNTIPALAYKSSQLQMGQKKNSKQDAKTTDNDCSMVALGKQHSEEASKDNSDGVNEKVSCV
Beta-2 adrenergic receptor (Homo sapiens), sequence (P07550 whole entry, looked up): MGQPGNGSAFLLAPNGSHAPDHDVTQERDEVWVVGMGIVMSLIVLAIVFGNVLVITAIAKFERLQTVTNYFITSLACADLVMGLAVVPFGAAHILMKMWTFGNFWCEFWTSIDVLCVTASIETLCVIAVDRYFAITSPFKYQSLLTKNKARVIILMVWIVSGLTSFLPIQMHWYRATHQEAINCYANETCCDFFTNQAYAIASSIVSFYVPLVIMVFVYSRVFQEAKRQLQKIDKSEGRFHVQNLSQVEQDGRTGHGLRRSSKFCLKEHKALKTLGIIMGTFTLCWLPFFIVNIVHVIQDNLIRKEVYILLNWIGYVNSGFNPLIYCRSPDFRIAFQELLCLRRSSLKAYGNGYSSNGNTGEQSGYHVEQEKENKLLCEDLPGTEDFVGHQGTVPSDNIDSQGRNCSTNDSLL
KiSS-1 receptor (Homo sapiens), sequence (Q969F8 whole entry, looked up): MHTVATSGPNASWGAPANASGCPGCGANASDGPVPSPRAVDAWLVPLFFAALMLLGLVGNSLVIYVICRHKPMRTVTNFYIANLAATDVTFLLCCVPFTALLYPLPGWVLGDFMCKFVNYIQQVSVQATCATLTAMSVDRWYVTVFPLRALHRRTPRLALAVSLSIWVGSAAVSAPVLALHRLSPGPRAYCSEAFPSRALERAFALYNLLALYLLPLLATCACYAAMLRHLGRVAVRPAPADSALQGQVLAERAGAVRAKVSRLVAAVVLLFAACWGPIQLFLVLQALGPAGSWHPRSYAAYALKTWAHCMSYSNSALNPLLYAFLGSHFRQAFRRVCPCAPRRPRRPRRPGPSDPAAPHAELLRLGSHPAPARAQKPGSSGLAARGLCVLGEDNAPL
Muscarinic acetylcholine receptor M1 (Homo sapiens), sequence (P11229 whole entry, looked up): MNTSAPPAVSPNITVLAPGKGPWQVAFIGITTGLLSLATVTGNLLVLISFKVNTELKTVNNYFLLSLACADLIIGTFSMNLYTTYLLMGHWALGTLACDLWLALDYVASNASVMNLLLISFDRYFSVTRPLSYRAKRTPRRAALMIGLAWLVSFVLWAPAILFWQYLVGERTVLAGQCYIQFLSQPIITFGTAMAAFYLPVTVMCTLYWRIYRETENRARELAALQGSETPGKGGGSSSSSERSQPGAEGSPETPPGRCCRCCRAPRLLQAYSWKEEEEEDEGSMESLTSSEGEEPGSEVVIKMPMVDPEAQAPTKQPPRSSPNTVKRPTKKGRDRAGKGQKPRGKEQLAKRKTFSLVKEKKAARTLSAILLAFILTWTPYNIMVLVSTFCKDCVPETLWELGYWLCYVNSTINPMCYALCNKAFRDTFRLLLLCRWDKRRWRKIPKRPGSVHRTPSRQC
D(2) dopamine receptor (Homo sapiens), sequence (P14416 whole entry, looked up): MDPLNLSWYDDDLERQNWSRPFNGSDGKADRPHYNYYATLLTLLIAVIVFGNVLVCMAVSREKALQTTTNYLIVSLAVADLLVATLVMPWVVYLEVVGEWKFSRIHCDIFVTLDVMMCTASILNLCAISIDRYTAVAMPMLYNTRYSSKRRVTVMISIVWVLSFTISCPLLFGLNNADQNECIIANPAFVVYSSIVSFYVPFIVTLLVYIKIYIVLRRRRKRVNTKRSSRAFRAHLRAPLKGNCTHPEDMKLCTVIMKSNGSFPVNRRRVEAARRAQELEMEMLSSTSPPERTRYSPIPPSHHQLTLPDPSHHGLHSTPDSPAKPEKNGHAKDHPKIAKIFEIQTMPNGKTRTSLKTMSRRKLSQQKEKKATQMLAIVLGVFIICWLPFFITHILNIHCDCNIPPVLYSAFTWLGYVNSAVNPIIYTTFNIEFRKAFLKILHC

SMILES | Potency [1] | Potency [2] | Potency [3] | Potency [4] | Potency [5] | Potency [6] | Potency [7] | Potency [8] | Potency [9] | Potency [10] | Potency [11] | Potency [12] | Potency [13] | Potency [14] | Potency [15] | Potency [16] | Potency [17] | Potency [18] | Potency [19] | Potency [20]
C=CC(=O)OCC(CO)(COC(=O)C=C)COC(=O)C=C | 4.87 µM (active) and 12.2 µM (active) | 4.87 µM (active) and 6.11 µM (active) | inactive | inactive | 45.9 µM (active) and 9.13 µM (active) | 16.3 µM (active) and 10.2 µM (active) | inactive | inactive | inactive | inactive | inactive | 6.88 µM (active) and 19.3 µM (active) | inactive | 54.6 µM (active) and 21.7 µM (active) |  |  |  |  |  | 
Nc1nc(N)nc(-c2ccccc2)n1 | inactive | inactive | inactive | inactive | inactive | inactive | inactive |  | inactive | inactive | inactive |  | inactive | inactive | inactive | inactive | inactive |  |  | 
Cc1c2oc3c(C)ccc(C(=O)N[C@@H]4C(=O)N[C@H](C(C)C)C(=O)N5CCC[C@H]5C(=O)N(C)CC(=O)N(C)[C@@H](C(C)C)C(=O)O[C@@H]4C)c3nc-2c(C(=O)N[C@@H]2C(=O)N[C@H](C(C)C)C(=O)N3CCC[C@H]3C(=O)N(C)CC(=O)N(C)[C@@H](C(C)C)C(=O)O[C@@H]2C)c(N)c1=O (I: T[dV]P[Sar][NMeV] / II: T[dV]P[Sar][NMeV]; ester I:1-I:C, II:1-II:C; linker I:N-II:N via Actinocin(9to1)) | 42.1 nM (active) | inactive and 42.2 nM (active) | inactive | inactive |  |  |  |  |  |  | inactive | inactive | inactive | inactive | inactive |  |  | inactive | inactive | 0.0022 µM (active)
c1ccc(CNCc2ccccc2)cc1 | inactive | inactive | inactive |  | inactive | inactive | 8.4 µM (active) | inactive | inactive | inactive | inactive | inactive | inactive | inactive | inactive | inactive | inactive | inactive | inactive | inactive
CCC(=O)OCc1ccccc1 | inactive | inactive | inactive | inactive | inactive | inactive | inactive | inactive | inactive | inactive | inactive |  | inactive | inactive | inactive | inactive | inactive | inactive |  | inactive
Nc1ccc(O)cc1 | 71.2 µM (active) and inactive | 28.4 µM (active) | inactive | inactive | inactive |  |  | inactive | inactive | inactive | inactive | inactive | inactive |  | inactive |  | inactive |  |  | 
CNCCO | inactive | inactive | inactive | inactive | inactive |  | inactive | inactive |  | inactive | inactive | inactive | inactive | inactive | inactive |  | inactive | inactive |  | inactive
Oc1ccc(C(c2ccc(O)cc2)C(Cl)(Cl)Cl)cc1 | 60.9 µM (active) and 54.5 µM (active) | 27.3 µM (active) | inactive | inactive | inactive | inactive | inactive |  |  |  |  |  | inactive | inactive |  |  | inactive |  | inactive | 
CC12CCC(C(=O)C1=O)C2(C)C (stereo not drawn) | inactive | inactive |  | inactive | inactive | inactive | inactive | inactive | inactive | inactive | inactive | inactive | inactive | inactive | inactive | inactive | inactive | inactive | inactive | inactive
CC(C)CC(C)O (stereo not drawn) | inactive | inactive | inactive | inactive | inactive | inactive | inactive | inactive | inactive | inactive | inactive | inactive | inactive | inactive | inactive | inactive | inactive |  |  | 
CC(C)CC(C)(N)C#N (stereo not drawn) | inactive | inactive | inactive | inactive | inactive | inactive | inactive | inactive | inactive | inactive | inactive |  | inactive | inactive | inactive | inactive | inactive | inactive |  | inactive
Cc1ccc(C(C)c2ccc(C)c(C)c2)cc1C | inactive | inactive | inactive | inactive |  | inactive | inactive | inactive | inactive | inactive | inactive | inactive | inactive | inactive | inactive | inactive | inactive | inactive | inactive | inactive
CC1(C)O[C@@H]2C[C@H]3[C@@H]4C[C@H](F)C5=CC(=O)C=C[C@]5(C)[C@@]4(F)[C@@H](O)C[C@]3(C)[C@]2(C(=O)CO)O1 | inactive | inactive | inactive | inactive | inactive | inactive |  |  |  |  | inactive | inactive | inactive | inactive |  |  |  |  |  | 
CCOC(=O)CCC(C)=O | inactive | inactive | inactive |  | inactive | inactive | inactive | inactive | inactive | inactive | inactive |  | inactive | inactive | inactive | inactive | inactive | inactive | inactive | 
